This is part of a sample that, as a whole, favours compounds with a hit. Of some 83,000 tested, about 20% had one in any assay.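 Percent growth is the endpoint: 0 to 100 indicates growth inhibition (40 means 60% inhibition), 0 means no net growth, and negative values indicate cell death.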 Unmarked numbers belong to inactive results. Activity calls are given as the source filed them.

This test relates to HOP-92 NSCLC. Nature of the test: NCI-60 one-dose screen, 48 h (100 = growth as untreated, 0 = no growth, -100 = all killed). The following applies: 10 µM unless noted. The procedure:
Growth inhibition of the HOP-92 human Non-Small Cell Lung tumor cell line is measured as a screen for anti-cancer activity. Cells are grown in 96 well plates and exposed to the test compound for 48 hours. Compounds are tested at a single concentration, which is 10^-5 M for most compounds. The reported endpoint is percent growth (GI% or GIPRCNT), where numbers from 0 - 100% represent growth inhibition, and numbers from -100% - 0 represent cell death. For example, a value of 40 represents 60% growth inhibition. A value of 0 means no net growth occurred over the course of the experiment. A value of -40 indicates 40% of cells at the beginning of the experiment died by the end of the experiment. A value of -100 means all cells are dead at the end of the experiment.
NCI-60 Human Tumor Cell Lines Screen was performed using the standard one-dose NCI protocol, which is described in more detail at https://dtp.cancer.gov/discovery_development/nci-60/default.htm.
Compounds with GIPRCNT values below 10 were considered active. Activity score was based on GIPRCNT using the following formula: […]
Score is 0 for GIPRCNT values of 100 or above, 50 for GIPRCNT values of 0, and 100 for GIPRCNT values of -100.
As for `CCCNc1nc2ccccc2c2c1S(=O)(=O)c1ccc(Cl)cc1C2=O`, the growth was -27.2% (active).

For the molecule `CN(C)c1ccc(C(=O)OCCCCCCl)cc1`, the growth is 89.3%.

For the molecule `COC(=O)c1cc(N=C2NC(=O)/C(=C/C=C/c3ccccc3)S2)ccc1O`, the growth is 34.3%.

For the molecule `COc1ccc(-c2cc(-c3ccc(Cl)cc3)c(C#N)c(=O)n2Cc2ccc(C(=O)Nc3ccccc3N)cc2)cc1`, the growth is 54.1%.

As to `O=C1/C=C/[C@@H](O)[C@@H]2C[C@@H](O)C[C@H]2/C=C/CCC[C@H](CCc2ccccc2)O1`, the growth was -16.5% (active).

As for `NC(=O)c1cccc(-n2ccc3cc(NC(=O)c4ccc(N5CCOCC5)c(C(F)(F)F)c4)ccc32)n1`, the growth is 66.8%.

Turning to `CCOC(=O)c1cc2c(n1Cc1cc(OC)c(OC)c(OC)c1)-c1nc(N)sc1CCC2`, the growth is 42%.

For the molecule `N#Cc1c(-c2ccccc2)[nH]c2ncc(-c3ccccc3)n2c1=O`, the growth was 80.7%.

With `Cc1cccc(/C=C2\CN(C(=O)OC(C)(C)C)C/C(=C\c3cccc(C)c3)C2=O)c1`, the growth is 87.3%.

As to `O=C1C(=O)N(Cc2ccc(-c3ccccc3)cc2)c2ccc(OC(F)(F)F)cc21`, the growth was 60.8%.

Turning to `COc1cccc(CNc2ccc3ncnc(Nc4ccc(F)c(Cl)c4)c3c2)c1`, the growth is 76.8%.

For the molecule `Cc1ccc2c(c1)=C/C(=C\c1cc(-c3ccccc3)oc1O)C(=O)N=2`, the growth is 87.4%.

As to `CCCCCCCCCc1ccc(OCCOCCOCCOCCOCCOCCOCCOCCOCCO)cc1`, the growth is -9.71% (active).

Consider `CC1=C2[C@@H](CC1)[C@]1(C)O[C@@](C(C)C)(C[C@H]1OC(=O)[C@H](C)O)[C@H]2OC(=O)/C=C/c1ccccc1`, for which the growth is 55.9%.

Take `O=C(/C=C(/C=C/c1ccc2[nH]ccc2c1)OB(F)F)/C=C/c1ccc2[nH]ccc2c1`: the growth is 4.49% (active).

On to `CCOC(=O)C1=C(c2ccccc2)N=C2SC=C(c3ccc(Cl)cc3)N2C1c1ccc(Br)cc1` (stereo not given), for which the growth was 56.1%.

`O=C1/C(=C/c2ccccc2Br)COc2ccc(O)cc21`: the growth is 104%.

`C=CCn1c(SCC(=O)Nc2ccc(C(=O)/C=C/c3ccc(Cl)cc3)cc2)nnc1-c1ccc(Br)cc1`: the growth was 87.2%.

For the molecule `CN1C(=O)/C(=C\c2c(Cl)cccc2Cl)c2ccccc21`, the growth is 83.4%.

As for `N#Cc1c(-c2ccc(Cl)cc2)c(C#N)c2c(C#N)c(N)nn2c1N`, the growth was 61%.

As for `COC1/C=C/OC2(C)Oc3c(C)c(O)c4c(O)c(c(/C=N/Nc5ccc([N+](=O)[O-])cc5[N+](=O)[O-])c(O)c4c3C2=O)NC(=O)C(C)=C/C=C/C(C)C(O)C(C)C(O)C(C)C(OC(C)=O)C1C` (stereo not given), the growth is -60.8% (active).

`COc1cc2c(cc1OCCCN1CCN(CCCOc3cc4c(cc3OC)C(=O)N3CCC[C@H]3C=N4)CC1)C=CC(C)(C)O2`: the growth was -29.6% (active).

`Cn1cc(-c2csc(-c3c[nH]c4ccc(Br)cc34)n2)c2ccnc(Cl)c21`: the growth was 64.2%.

With `O=C(/C=C/c1cccs1)Nc1ncc(Cc2ccccc2F)s1`, the growth is 60%.

In the case of `CC1(C)COB(OCC(C)(C)COB2OCC(C)(C)CO2)OC1`, the growth is 87.9%.

For `CCCCNC(=O)Oc1ccc(/C(=C(/C)Cc2ccc(OC)cc2)c2ccc(OCCN(CC)CC)cc2)cc1`, the growth is 52.6%.

`Oc1c(Br)cc(Br)c2ccc(Cn3cc(-c4ccc(C(F)(F)F)cc4)nn3)nc12`: the growth is 21.5%.

Regarding `COc1c(B(O)O)cccc1-c1nc2c(F)cc3[nH]ncc3c2c2c1CCCC2`, the growth was 14.4%.

For the molecule `O=C1Nc2ccccc2/C1=C/c1nc2ccccc2c(=O)[nH]1`, the growth was 94.1%.

For `CSc1oc(C)nc1[P+](c1ccccc1)(c1ccccc1)c1ccccc1`, the growth is 59.9%.

Consider `COc1cc(NS(=O)(=O)c2ccc(-c3cnc(C4CC4)o3)cc2)ccc1F`, for which the growth was 33.8%.

`Clc1cc(Cl)c(Cl)c(-c2nnc(SCc3ccncc3Br)o2)c1`: the growth was 84.4%.

Consider `C=CC(=O)N1CCN(c2cccc(Oc3nccc(Nc4nnc(-c5ccc(Br)cc5)s4)n3)c2)CC1`, for which the growth was 88.3%.

With `O=C1C(Cl)=C(NCCCCCCNC2=C(Cl)C(=O)c3ccccc3C2=O)C(=O)c2ccccc21`, the growth is 86.2%.

With `c1csc(-c2ccc(CNc3c4ccccc4nc4ccccc34)cc2)c1`, the growth was -2.1% (active).

As to `COc1cc(OC)c(NC(=O)c2cc3ccccc3cc2O)cc1Cl`, the growth is -31.2% (active).

On to `COc1ccc(NC(=O)c2sc3nc(C)c(C(=O)/C=C/c4ccccc4)cc3c2N)cc1`, for which the growth was 109%.

Turning to `Cc1nc2sc(C(=O)Nc3ccc(Br)cc3)c(N)c2cc1C(O)c1ccccc1` (stereo not given), the growth was 77%.

For the molecule `CCOCCNC1=C(Cl)C(=O)c2ccccc2C1=O`, the growth was 127%.

In the case of `O=C(O)c1cn(C2CC2)c2cc(N3CCN(C(=O)N(c4ccccc4)c4nc(-c5ccccc5)cs4)CC3)c(F)cc2c1=O`, the growth was -25% (active).

The values are drawn from PubChem BioAssay (NCI).
